Test results as given in PubChem BioAssay (Tox21).
Results filed as inconclusive are left out. Activity calls are given as the source filed them. Unless noted, calls follow the shape of the dose curve; as a rule, active = well fitted curve in the direction sought with a large enough effect in the repeat runs; inconclusive = weak or mixed curves; inactive = no such curve, though single readings can be large; an effect the other way counts as inactive or inconclusive.

Experiments:
[1] = target: Estrogen receptor beta (Homo sapiens) (UniProt Q92731); assay: qHTS assay to identify small molecule antagonists of the estrogen receptor beta (ER-beta) signaling pathway (AID 1259378; active = well fitted inhibition curve with a large enough effect in the signal ratio in the repeat runs, not every such curve was filed as active; the % refers to the signal ratio; also: potency is read from the fitted curve at half-maximal effect)
Estrogen receptor beta (Homo sapiens), sequence (Q92731 whole entry, looked up): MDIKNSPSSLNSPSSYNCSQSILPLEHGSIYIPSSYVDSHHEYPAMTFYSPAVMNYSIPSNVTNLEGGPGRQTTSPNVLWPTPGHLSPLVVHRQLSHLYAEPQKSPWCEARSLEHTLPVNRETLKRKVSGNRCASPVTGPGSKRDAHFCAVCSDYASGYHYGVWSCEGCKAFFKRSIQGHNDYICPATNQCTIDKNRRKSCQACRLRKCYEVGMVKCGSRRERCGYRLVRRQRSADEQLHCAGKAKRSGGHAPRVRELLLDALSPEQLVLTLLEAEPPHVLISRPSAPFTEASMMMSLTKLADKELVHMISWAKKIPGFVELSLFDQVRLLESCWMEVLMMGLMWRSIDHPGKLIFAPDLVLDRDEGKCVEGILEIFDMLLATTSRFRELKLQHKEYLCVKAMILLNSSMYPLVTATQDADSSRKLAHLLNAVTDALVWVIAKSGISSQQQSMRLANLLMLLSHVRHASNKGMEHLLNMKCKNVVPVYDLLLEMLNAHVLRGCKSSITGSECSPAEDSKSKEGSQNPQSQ
Outline: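 Antagonist mode: compounds added to beta-lactamase reporter HEK293T ER-beta-UAS cells stimulated with E2 (1nM final), 16 hr at 37C. LiveBLAzer B/G FRET substrate, 2 hours room temperature, fluorescence read-out.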

[2] = qHTS assay to identify small molecule agonists of the androgen receptor (AR) signaling pathway in the presence of an antagonist - cell viability counter screen (AID 1259379); also: nearly all actives have a fitted effect of over 25% in size; also: potency is read from the fitted curve at half-maximal effect
Outline: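 Fluorescence from CellTiter-Fluor, added after 15 hr and read 1 hr later, gave cell viability. Cells were MDA-kb2 exposed to compounds (15 concentrations) in the presence of 3.0uM nilutamide at 37C, 0% CO2.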

[3] = qHTS assay to identify small molecule agonists of the estrogen receptor beta (ER-beta) signaling pathway - cell viability counter screen (AID 1259380); also: nearly all actives have a fitted effect of over 30% in size; also: potency is read from the fitted curve at half-maximal effect
Outline: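 Same-well viability counter screen. Cells: ER-beta-UAS-bla HEK293T, plated 6 hr before compound, in 2% charcoal-stripped FBS. Compound exposure 16 hr, 37C; viability by CellTiter-Glo luminescence after 30 min at room temperature.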

[4] = qHTS assay to identify small molecule antagonists of the estrogen receptor beta (ER-beta) signaling pathway - cell viability counter screen (AID 1259382);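 also: HEK293T cells carrying ER-beta-UAS-bla reporter stimulated with estradiol; series mostly up to about 92 µM; nearly all actives have a fitted effect of over 55% in size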
Outline: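 Following a 6 hr plating period, HEK293T cells carrying a UAS-driven beta-lactamase reporter under ER-beta control received compounds and 1nM E2 (final). After 16 hr at 37C and 2 hr substrate loading, CellTiter-Glo luminescence indicated viability.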

[5] = target: Estrogen receptor (Homo sapiens) (UniProt P03372); assay: qHTS assay to identify small molecule agonists of the estrogen receptor alpha (ER-alpha) signaling pathway in the presence of an antagonist (AID 1259383; calls by dose curve; also: top concentration of the series differs between compounds; nearly all actives have a fitted effect of over 15% in size)
Estrogen receptor (Homo sapiens), sequence (P03372 whole entry, looked up): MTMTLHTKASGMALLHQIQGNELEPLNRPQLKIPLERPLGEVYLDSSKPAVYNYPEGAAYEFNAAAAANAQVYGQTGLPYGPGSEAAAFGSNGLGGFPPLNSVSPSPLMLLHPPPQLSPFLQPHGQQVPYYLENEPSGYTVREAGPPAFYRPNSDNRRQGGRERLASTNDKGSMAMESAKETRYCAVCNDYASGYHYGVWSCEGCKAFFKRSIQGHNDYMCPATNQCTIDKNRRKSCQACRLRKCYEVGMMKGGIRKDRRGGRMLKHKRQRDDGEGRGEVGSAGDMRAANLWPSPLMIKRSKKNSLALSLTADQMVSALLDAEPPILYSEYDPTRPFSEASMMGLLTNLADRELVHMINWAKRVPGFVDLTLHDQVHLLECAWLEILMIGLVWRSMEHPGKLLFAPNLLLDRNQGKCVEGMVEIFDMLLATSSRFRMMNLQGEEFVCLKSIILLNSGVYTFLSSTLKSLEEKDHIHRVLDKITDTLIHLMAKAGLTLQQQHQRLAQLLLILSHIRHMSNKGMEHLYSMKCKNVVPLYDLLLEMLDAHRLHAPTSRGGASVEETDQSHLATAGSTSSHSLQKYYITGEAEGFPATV
Outline: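 Cells are hormone-deprived for 5 days (charcoal-stripped FBS, no phenol red), plated for 24hr, spiked with 10.0nM ICI-182,780, then dosed at 15 concentrations. After 22hr at 37C, ONE-Glo luminescence reports ERE-luciferase activity.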

[6] = qHTS assay to identify small molecule agonists or antagonists of the thyroid stimulating hormone receptor (TSHR) signaling pathway - wild type cell line counter screen (AID 1259384; calls by dose curve)
Outline: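 Counter screen in untransfected Hek293: compounds (15-point titration, triplicate) plus phosphodiesterase inhibitor Ro20-1724 added after 18 h plating; 30 min RT. Intracellular cAMP via competitive d2/cryptate immunoassay, 1 h incubation.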

[7] = target: Progesterone receptor (Homo sapiens) (UniProt P06401); assay: qHTS assay to identify small molecule agonists of the progesterone receptor (PR) signaling pathway (AID 1346784; calls by dose curve; also: nearly all actives have a fitted effect of over 30% in size)
Progesterone receptor (Homo sapiens), sequence (P06401 whole entry, looked up): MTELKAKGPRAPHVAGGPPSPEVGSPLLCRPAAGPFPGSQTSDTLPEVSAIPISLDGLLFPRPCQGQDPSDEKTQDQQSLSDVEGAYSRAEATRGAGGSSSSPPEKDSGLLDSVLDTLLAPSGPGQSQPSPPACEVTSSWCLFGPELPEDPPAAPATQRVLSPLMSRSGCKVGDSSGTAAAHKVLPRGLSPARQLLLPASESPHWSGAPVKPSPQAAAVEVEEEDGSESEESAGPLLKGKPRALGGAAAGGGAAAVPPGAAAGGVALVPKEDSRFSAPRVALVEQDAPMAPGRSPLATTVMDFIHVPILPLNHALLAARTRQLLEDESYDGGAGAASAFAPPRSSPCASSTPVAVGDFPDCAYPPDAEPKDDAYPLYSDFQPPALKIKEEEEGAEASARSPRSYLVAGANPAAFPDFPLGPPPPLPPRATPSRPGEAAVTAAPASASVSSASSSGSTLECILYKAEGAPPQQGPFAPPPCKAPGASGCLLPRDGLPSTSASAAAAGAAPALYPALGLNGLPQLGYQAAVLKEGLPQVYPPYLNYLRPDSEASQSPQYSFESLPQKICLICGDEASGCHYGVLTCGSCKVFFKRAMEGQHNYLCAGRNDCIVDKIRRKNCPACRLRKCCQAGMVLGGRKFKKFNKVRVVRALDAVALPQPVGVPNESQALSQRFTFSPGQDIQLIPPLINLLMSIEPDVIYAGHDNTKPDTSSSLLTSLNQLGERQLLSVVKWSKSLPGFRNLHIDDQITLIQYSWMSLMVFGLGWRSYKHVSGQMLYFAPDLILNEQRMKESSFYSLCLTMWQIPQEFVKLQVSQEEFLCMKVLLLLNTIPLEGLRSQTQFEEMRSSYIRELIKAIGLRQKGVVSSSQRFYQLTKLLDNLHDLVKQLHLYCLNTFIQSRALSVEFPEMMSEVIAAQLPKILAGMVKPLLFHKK
Outline: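 Reporter assay, GripTite PR-UAS-bla HEK 293T cells: 16 hr exposure to DMSO-dissolved compounds at 37C, 5% CO2, in steroid-depleted (2% charcoal-stripped FBS) medium; beta-lactamase measured by FRET fluorescence.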

[8] = target: Progesterone receptor (Homo sapiens) (UniProt P06401); assay: qHTS assay to identify small molecule antagonists of the progesterone receptor (PR) signaling pathway (AID 1346795; active = well fitted inhibition curve with a large enough effect in the signal ratio in the repeat runs, not every such curve was filed as active; the % refers to the signal ratio; also: potency is read from the fitted curve at half-maximal effect)
Outline: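 Stimulus R5020 at 1 nM final; cells HEK293T PR-UAS-bla; medium with 2% charcoal-stripped FBS; compound exposure 16 hr at 37C, 5% CO2; detection by FRET beta-lactamase substrate, 2 hr, room temperature.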

[9] = qHTS assay to identify small molecule antagonists of the progesterone receptor (PR) signaling pathway - cell viability counter screen (AID 1346798); also: series mostly up to about 92 µM; nearly all actives have a fitted effect of over 50% in size
Outline: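 In the same plates used for the beta-lactamase readout, cell viability of compound- and R5020-treated PR-UAS-bla HEK293T cells (16 hr, 37C) was assessed by CellTiter-Glo luminescence.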

[10] = qHTS assay to identify small molecule agonists of the progesterone receptor (PR) signaling pathway - cell viability counter screen (AID 1346799; calls by dose curve; also: nearly all actives have a fitted effect of over 45% in size)
Outline: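 Multiplexed viability read: CellTiter-Glo luminescence, 30 min RT, following LiveBLAzer FRET measurement on PR-UAS-bla HEK293T cells exposed to compounds 16 hr.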

[11] = qHTS assay to identify small molecule antagonists of the TGF-beta/Smad signaling pathway - cell viability counter screen (AID 1346824); also: nearly all actives have a fitted effect of over 50% in size
Outline: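 Cytotoxicity counter-screen run in the same wells as the beta-lactamase Smad reporter read: CellTiter-Glo luminescence after 30 min at room temperature. HEK 293T SBE-bla cells had 5 hr compound exposure at 37 C with TGF-beta1 (0.25 ng/mL stock).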

[12] = qHTS assay to identify small molecule agonists of the TGF-beta/Smad signaling pathway - cell viability counter screen (AID 1346829); also: top concentration of the series differs between compounds; nearly all actives have a fitted effect of over 45% in size
Outline: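 After overnight seating at 37 C and 5% CO2, reporter cells got compounds for 5 hr and FRET substrate for 2 hr; cell viability then came from CellTiter-Glo luminescence.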

[13] = qHTS assay to identify small molecule agonists of the TGF-beta/Smad signaling pathway (AID 1346859; active = well fitted activation curve with a large enough effect in the signal ratio in the repeat runs, not every such curve was filed as active; the % refers to the signal ratio; also: series mostly up to about 77 µM)
Outline: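 Screening used HEK 293T SBE-bla cells at 4,000/well. Test agents: 5 hr, 37 C. Detection: FRET substrate, 2 hr RT, then excitation 405 nm with emissions at 460 and 530 nm.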

[14] = target: Thyrotropin-releasing hormone receptor (Homo sapiens) (UniProt P34981); assay: qHTS assay to identify small molecule antagonists of the thyrotropin-releasing hormone receptor (TRHR) signaling pathway (AID 1346877; active = well fitted inhibition curve with a large enough effect in the repeat runs, not every such curve was filed as active; also: series mostly up to about 51 µM)
Thyrotropin-releasing hormone receptor (Homo sapiens), sequence (P34981 whole entry, looked up): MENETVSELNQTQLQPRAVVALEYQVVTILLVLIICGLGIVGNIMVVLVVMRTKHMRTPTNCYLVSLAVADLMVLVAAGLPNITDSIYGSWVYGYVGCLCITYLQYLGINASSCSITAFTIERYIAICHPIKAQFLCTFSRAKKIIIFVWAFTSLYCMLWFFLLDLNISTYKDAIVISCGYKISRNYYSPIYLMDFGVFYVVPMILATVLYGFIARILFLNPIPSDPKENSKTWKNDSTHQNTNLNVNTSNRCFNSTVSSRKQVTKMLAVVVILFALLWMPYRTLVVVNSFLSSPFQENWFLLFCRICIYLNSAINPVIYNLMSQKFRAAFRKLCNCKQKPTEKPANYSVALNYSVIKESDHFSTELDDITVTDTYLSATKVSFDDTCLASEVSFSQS
Outline: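 Cells (TRHR-HEK293) are plated and kept 18 h at 37 °C/5% CO2. A calcium-sensitive dye is added for 2 h, compound follows for 5 min at room temperature, and TRH is then given at 1 nM final.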

[15] = target: Thyrotropin-releasing hormone receptor (Homo sapiens) (UniProt P34981); assay: qHTS assay to identify small molecule agonists of the thyrotropin-releasing hormone receptor (TRHR) signaling pathway (AID 1346891; calls by dose curve; also: series mostly up to about 58 µM)
Outline: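 Readout was intracellular calcium fluorescence in TRHR-Hek293 cells. Cells were incubated 18 h, dye-loaded 2 h at 37 °C, and treated with compound in agonist mode.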

[16] = Human pregnane X receptor (PXR) small molecule agonists, qHTS cell viability counter screen (AID 1346977); also: nearly all actives have a fitted effect of over 50% in size; also: potency is read from the fitted curve at half-maximal effect
Outline: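 In each well, the PXR reporter HepG2 line was checked for viability: CellTiter-Fluor reagent added 23hr post-dosing, fluorescence read after 1hr incubation at 37C.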

[17] = Caspase-3/7 induction in HepG2 cells by small molecules, qHTS assay (AID 1346978); also: nearly all actives have a fitted effect of over 15% in size
Outline: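 Caspase-3/7 induction was measured by Caspase-Glo 3/7 luminescence (30 min, room temperature) after a 17 hr compound exposure of wild-type HepG2 cells seeded at 2,000 per well and pre-incubated 5 hr.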

[18] = target: Thyrotropin receptor (Homo sapiens) (UniProt P16473); assay: qHTS assay to identify small molecule antagonists of the thyroid stimulating hormone receptor (TSHR) signaling pathway (AID 1259385; calls by dose curve; also: nearly all actives have a fitted effect of over 20% in size)
Thyrotropin receptor (Homo sapiens), sequence (P16473 whole entry, looked up): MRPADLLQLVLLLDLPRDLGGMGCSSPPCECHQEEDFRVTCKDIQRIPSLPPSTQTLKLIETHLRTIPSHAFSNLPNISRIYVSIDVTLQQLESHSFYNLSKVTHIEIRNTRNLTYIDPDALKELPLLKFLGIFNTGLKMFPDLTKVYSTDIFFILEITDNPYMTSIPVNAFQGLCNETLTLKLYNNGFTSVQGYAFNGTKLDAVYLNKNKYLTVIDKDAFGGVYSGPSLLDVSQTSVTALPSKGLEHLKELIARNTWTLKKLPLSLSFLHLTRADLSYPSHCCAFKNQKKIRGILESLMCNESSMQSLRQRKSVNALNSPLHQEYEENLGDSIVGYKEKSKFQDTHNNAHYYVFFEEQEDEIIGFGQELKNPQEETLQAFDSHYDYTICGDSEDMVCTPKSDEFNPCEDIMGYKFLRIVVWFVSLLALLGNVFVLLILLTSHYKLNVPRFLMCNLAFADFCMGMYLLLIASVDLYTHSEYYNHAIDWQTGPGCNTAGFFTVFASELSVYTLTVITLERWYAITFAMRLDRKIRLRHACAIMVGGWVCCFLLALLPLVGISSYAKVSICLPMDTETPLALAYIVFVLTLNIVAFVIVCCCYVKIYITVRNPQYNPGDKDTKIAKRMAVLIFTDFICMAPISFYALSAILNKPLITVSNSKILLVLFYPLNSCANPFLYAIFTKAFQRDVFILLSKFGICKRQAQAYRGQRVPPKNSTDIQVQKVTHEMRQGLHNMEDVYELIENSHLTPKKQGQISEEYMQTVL
Outline: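 Antagonist mode: compound-treated TSHR-expressing HEK293 cells were stimulated with 1.5 ng/mL TSH (final) in presence of Ro20-1724 for 30 min at RT. HTRF cAMP detection after 1 h; each compound tested at 15 concentrations, triplicate.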

[19] = qHTS assay to identify small molecule agonists of the estrogen receptor alpha (ER-alpha) signaling pathway in the presence of an antagonist - cell viability counter screen (AID 1259386);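 also: series mostly up to about 92 µM; cells exposed to compounds for 22 h at 37 °C before the viability read; nearly all actives have a fitted effect of over 30% in size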
Outline: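 Cells are starved of estrogens for 5 days in charcoal-stripped serum, seeded for 24hr and co-treated with ICI-182,780 (10.0nM final) and test compounds. After 22hr at 37C, viability is read as CellTiter-Fluor fluorescence.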

Measured: Potency

CC(C)(C)C1=CC(=O)C=C(C(C)(C)C)C1=O
inactive: [1] | [2] | [3] | [4] | [5] | [6] | [7] | [8] | [9] | [10] | [11] | [12] | [13] | [14] | [15] | [16] | [17]

CC(C)=CCCC(C)CCOC(=O)C(C)C (stereo not drawn)
inactive: [1] | [2] | [3] | [4] | [6] | [18] | [19] | [7] | [8] | [9] | [10] | [11] | [12] | [13] | [14] | [15] | [16] | [17]

C[Si](C)O[Si](C)C
inactive: [1] | [2] | [3] | [4] | [5] | [6] | [18] | [19] | [7] | [8] | [9] | [10] | [11] | [12] | [13] | [16] | [17]

CCc1c(C(=O)O)c(=O)cnn1-c1ccc(Cl)cc1
inactive: [1] | [2] | [3] | [4] | [5] | [6] | [18] | [19] | [7] | [8] | [9] | [10] | [11] | [12] | [13] | [14] | [16] | [17]

CCCC(=O)OCC(COC(=O)CCC)OC(=O)CCC
inactive: [1] | [2] | [3] | [4] | [5] | [6] | [18] | [19] | [7] | [8] | [9] | [10] | [11] | [12] | [13] | [15] | [16] | [17]

CN(C)c1ccc(N=Nc2ccccc2C(=O)O)cc1
active: [1] 15.4 µM | [2] 68.6 µM | [8] 15.4 µM | [16] 61.1 µM
inactive: [3] | [4] | [5] | [11] | [12] | [13] | [15] | [17]

CCCCCCCC(C)=O
inactive: [1] | [2] | [3] | [4] | [5] | [6] | [18] | [19] | [7] | [8] | [9] | [10] | [11] | [12] | [13] | [17]

CCC(=O)OCCc1ccccc1
inactive: [1] | [2] | [3] | [4] | [5] | [6] | [18] | [19] | [7] | [9] | [10] | [11] | [12] | [13] | [14] | [15] | [16] | [17]

CCc1cccc(CC)c1N(COC)C(=O)CS(=O)(=O)O
inactive: [1] | [2] | [3] | [4] | [5] | [6] | [19] | [7] | [8] | [9] | [10] | [12] | [13] | [15] | [16] | [17]

CCN(CC)CCSC(=O)C(c1ccccc1)c1ccccc1
active: [3] 29.8 µM
inactive: [1] | [2] | [4] | [5] | [6] | [18] | [7] | [8] | [9] | [10] | [11] | [12] | [13] | [14] | [15] | [17]

Cn1cnc2ncnc(N)c21
inactive: [1] | [2] | [3] | [4] | [5] | [6] | [18] | [19] | [7] | [8] | [9] | [11] | [12] | [13] | [14] | [16] | [17]

COC(=O)CC(C)CCC=C(C)C (stereo not drawn)
inactive: [1] | [2] | [3] | [4] | [5] | [19] | [7] | [9] | [10] | [11] | [12] | [13] | [14] | [15] | [16] | [17]

Cc1ccc(O)cn1
inactive: [1] | [2] | [3] | [4] | [5] | [6] | [18] | [19] | [9] | [10] | [11] | [12] | [13] | [15] | [16] | [17]

CCCCCCCC/C=C/CCCOC(C)=O
inactive: [1] | [2] | [3] | [4] | [6] | [18] | [19] | [7] | [8] | [9] | [10] | [11] | [12] | [13] | [16] | [17]

Cc1cccc(N(C)C)c1
inactive: [1] | [2] | [3] | [4] | [5] | [6] | [18] | [7] | [8] | [9] | [10] | [11] | [12] | [13] | [16] | [17]
